# Data published in article PMC7862700, “An all-to-all approach to the identification of sequence-specific readers for epigenetic DNA modifications on cytosine”.
# What was measured:
# Experiment in all cases: DAPPL (digital affinity profiling via proximity ligation, sequencing); 10 mM Tris-HCl pH 7.5, 50 mM NaCl, 1 mM DTT, 4% glycerol, room temperature, 30 min; GST-TFs on glutathione beads, 16-mer random dsDNA library, 0.1% formaldehyde crosslink after washing; high values mean tight binding
# FLI1 = target: T1, FLI1 (Homo sapiens, UniProt Q01543 1-452); conditions: protein: recombinant; tags: N-terminal GST; dsDNA, one strand shown
# T1 sequence: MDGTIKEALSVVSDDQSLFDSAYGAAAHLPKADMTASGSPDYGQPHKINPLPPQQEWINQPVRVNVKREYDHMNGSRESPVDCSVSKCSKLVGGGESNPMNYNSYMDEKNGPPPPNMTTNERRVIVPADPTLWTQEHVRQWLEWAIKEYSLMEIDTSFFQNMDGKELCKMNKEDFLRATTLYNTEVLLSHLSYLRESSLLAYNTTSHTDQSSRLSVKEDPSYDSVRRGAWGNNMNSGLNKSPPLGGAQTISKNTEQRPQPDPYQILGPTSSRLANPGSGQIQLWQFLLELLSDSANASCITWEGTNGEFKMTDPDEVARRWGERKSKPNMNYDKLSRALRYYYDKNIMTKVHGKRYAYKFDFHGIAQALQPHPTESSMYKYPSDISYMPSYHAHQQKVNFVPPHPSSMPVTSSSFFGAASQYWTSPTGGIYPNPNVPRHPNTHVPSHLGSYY
# Outline: (§1)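 After expression in yeast as GST fusions, human transcription factors were bound to glutathione beads, DNA-barcoded and mixed with a tag-only sample. The pools were incubated with 200 nmole of a 16-mer random double-stranded DNA library in Tris/NaCl/DTT/glycerol buffer (30 min, room temperature), washed and crosslinked with 0.1% formaldehyde. Proximity ligation with BsaI/T4 ligase ran for 1 h at 37 °C, before PCR amplification and sequencing on an Illumina NextSeq500. Binding signal is a hexamer's read frequency for a factor divided by its frequency for the tag-only sample.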
# ELK1 = target: T2, ELK1 (Homo sapiens, UniProt P19419 1-428); conditions: protein: recombinant; tags: N-terminal GST; dsDNA, one strand shown
# T2 sequence: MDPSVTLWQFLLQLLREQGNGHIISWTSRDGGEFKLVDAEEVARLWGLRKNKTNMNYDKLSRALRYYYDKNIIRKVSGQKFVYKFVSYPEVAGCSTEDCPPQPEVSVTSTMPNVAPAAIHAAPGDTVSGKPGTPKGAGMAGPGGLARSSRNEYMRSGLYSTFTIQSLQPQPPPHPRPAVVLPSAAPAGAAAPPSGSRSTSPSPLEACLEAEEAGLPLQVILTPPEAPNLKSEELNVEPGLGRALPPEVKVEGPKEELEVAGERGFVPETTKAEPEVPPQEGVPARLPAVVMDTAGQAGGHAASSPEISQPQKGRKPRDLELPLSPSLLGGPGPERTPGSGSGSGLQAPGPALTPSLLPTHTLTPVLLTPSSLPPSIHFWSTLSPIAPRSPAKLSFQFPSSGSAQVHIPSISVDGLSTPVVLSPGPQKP
# Outline: as §1
# GABPA = target: T3, GABPA (Homo sapiens, UniProt Q06546 1-454); conditions: protein: recombinant; tags: N-terminal GST; dsDNA, one strand shown
# T3 sequence: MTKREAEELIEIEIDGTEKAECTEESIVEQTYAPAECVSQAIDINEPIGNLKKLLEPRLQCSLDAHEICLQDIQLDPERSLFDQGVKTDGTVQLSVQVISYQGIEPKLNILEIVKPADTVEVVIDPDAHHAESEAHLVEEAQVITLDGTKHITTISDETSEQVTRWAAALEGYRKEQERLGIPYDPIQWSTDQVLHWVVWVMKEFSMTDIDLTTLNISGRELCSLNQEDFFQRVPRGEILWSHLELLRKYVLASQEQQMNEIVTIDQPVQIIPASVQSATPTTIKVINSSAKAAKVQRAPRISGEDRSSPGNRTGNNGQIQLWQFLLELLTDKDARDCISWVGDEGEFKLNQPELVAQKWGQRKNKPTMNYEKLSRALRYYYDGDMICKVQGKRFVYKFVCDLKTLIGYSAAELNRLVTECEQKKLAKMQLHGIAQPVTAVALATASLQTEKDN
# Outline: as §1
# ERG = target: T4, ERG (Homo sapiens, UniProt P11308 1-479); conditions: protein: recombinant; tags: N-terminal GST; dsDNA, one strand shown
# T4 sequence: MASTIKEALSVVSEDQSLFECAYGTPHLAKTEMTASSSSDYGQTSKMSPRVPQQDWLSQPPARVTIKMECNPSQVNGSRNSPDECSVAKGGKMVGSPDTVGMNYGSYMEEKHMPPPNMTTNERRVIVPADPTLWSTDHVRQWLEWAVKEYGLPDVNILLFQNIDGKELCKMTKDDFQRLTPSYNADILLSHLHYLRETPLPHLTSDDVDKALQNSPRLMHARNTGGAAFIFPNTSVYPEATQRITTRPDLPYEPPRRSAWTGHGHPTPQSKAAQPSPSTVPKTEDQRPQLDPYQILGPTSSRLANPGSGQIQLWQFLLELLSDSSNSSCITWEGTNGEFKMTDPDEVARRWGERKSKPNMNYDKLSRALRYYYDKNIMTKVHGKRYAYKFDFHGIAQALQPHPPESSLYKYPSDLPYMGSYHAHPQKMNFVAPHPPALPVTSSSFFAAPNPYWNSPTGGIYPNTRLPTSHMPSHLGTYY
# Outline: as §1
# ELF1 = ELF1 (Homo sapiens, UniProt P32519 1-619); conditions: protein: recombinant; tags: N-terminal GST; dsDNA, one strand shown
# Sequence of ELF1 (P32519 whole entry): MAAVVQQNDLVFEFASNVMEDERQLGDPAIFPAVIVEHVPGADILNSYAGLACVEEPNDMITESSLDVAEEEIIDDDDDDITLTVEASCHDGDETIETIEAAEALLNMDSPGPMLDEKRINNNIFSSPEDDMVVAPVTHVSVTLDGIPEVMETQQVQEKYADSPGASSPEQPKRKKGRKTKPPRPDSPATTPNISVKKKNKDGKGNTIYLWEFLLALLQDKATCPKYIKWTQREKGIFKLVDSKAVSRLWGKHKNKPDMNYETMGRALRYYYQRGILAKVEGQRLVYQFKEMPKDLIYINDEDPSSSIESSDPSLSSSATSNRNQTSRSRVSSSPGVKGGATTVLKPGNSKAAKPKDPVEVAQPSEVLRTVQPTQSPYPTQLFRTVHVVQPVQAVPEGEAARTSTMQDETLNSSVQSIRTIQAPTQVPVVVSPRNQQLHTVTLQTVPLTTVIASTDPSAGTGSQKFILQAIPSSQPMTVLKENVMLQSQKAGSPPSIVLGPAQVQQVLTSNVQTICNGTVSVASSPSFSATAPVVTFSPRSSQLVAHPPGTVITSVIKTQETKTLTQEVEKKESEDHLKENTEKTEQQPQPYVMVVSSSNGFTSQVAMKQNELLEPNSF
# Outline: as §1
# EHF = target: T5, EHF (Homo sapiens, UniProt Q9NZC4 1-300); conditions: protein: recombinant; tags: N-terminal GST; dsDNA, one strand shown
# T5 sequence: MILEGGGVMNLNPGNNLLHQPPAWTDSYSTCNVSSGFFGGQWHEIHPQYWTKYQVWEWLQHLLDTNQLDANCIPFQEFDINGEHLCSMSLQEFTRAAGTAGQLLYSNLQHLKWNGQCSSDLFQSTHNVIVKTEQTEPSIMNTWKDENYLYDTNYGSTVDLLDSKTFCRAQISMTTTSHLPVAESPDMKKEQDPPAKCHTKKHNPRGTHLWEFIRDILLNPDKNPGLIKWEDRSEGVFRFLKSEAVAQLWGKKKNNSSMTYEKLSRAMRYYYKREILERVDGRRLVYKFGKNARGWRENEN
# Outline: as §1
# SPI1 = SPI1 (Homo sapiens, UniProt P17947 1-270); conditions: protein: recombinant; tags: N-terminal GST; dsDNA, one strand shown
# Outline: as §1
# SPIB = SPIB (Homo sapiens, UniProt Q01892 1-262); conditions: protein: recombinant; tags: N-terminal GST; dsDNA, one strand shown
# Sequence of SPIB (Q01892 whole entry): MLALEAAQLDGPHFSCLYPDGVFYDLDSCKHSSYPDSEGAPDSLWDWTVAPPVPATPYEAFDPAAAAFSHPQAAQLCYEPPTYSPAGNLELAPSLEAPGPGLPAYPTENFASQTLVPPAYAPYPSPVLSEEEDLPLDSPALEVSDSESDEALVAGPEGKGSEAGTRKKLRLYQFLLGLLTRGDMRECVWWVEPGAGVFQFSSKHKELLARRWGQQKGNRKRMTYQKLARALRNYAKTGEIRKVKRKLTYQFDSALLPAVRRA
# Outline: as §1
# ELK3 = target: T6, ELK3 (Homo sapiens, UniProt P41970 1-407); conditions: protein: recombinant; tags: N-terminal GST; dsDNA, one strand shown
# T6 sequence: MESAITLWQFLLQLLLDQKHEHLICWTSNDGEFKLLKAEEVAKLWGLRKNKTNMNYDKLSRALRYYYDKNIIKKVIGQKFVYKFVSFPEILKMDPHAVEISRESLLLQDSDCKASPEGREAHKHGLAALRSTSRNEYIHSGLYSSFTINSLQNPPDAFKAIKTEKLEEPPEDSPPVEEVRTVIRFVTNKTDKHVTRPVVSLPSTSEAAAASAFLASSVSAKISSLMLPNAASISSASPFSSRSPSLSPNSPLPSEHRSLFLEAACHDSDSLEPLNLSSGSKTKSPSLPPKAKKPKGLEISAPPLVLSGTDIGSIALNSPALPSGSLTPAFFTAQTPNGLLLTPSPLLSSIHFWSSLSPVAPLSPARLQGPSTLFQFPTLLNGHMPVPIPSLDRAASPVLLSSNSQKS
# Outline: as §1
# FEV = target: T7, FEV (Homo sapiens, UniProt Q99581 1-238); conditions: protein: recombinant; tags: N-terminal GST; dsDNA, one strand shown
# T7 sequence: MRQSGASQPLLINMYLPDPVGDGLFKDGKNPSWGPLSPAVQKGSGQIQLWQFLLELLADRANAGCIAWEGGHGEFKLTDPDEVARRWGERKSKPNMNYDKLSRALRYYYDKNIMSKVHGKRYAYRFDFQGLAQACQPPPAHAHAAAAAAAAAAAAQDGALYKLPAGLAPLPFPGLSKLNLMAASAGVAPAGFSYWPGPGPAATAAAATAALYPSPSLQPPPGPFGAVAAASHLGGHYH
# Outline: as §1
# ETV5 = ETV5 (Homo sapiens, UniProt P41161 1-510); conditions: protein: recombinant; tags: N-terminal GST; dsDNA, one strand shown
# Sequence of ETV5 (P41161 whole entry): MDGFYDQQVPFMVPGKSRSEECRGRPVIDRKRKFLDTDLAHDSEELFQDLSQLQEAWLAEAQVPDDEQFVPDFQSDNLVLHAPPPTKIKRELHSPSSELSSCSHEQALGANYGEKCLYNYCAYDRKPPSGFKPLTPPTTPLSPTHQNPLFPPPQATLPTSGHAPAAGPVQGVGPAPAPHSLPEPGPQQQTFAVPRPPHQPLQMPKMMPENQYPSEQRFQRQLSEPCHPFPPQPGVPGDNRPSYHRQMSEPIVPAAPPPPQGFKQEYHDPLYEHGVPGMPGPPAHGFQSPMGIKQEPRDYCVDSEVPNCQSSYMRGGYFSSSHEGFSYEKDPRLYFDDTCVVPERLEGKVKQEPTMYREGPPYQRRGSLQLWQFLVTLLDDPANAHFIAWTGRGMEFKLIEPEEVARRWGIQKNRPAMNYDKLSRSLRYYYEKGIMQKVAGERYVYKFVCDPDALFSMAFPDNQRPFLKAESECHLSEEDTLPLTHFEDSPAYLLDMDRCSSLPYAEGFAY
# Outline: as §1
# HSF1 = HSF1 (Homo sapiens, UniProt Q00613 1-529); conditions: protein: recombinant; tags: N-terminal GST; chain copies: 3; dsDNA, one strand shown
# Sequence of HSF1 (Q00613 whole entry): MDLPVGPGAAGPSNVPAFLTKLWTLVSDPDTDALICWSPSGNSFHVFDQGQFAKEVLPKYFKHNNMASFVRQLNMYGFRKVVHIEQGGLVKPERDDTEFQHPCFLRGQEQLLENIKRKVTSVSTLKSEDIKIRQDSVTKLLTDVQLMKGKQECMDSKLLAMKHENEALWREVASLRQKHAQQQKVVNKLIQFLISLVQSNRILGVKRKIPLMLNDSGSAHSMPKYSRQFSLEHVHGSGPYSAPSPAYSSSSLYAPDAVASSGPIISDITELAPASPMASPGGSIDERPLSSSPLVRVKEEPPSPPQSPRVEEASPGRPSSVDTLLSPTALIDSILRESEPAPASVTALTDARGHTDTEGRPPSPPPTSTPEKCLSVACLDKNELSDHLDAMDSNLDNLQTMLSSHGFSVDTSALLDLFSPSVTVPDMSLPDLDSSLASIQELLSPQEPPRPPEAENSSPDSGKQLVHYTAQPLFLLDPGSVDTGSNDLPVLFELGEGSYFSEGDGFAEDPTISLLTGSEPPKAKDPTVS
# Outline: as §1
# SPIC = target: T8, SPIC (Homo sapiens, UniProt Q8N5J4 1-248); conditions: protein: recombinant; tags: N-terminal GST; dsDNA, one strand shown
# T8 sequence: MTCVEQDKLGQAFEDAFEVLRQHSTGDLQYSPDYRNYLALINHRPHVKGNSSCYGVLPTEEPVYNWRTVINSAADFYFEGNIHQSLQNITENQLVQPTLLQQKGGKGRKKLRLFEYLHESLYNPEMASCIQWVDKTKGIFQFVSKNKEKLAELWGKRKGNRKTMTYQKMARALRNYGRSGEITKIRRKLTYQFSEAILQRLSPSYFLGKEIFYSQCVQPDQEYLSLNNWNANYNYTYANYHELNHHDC
# Outline: as §1
# ELF4 = ELF4 (Homo sapiens, UniProt Q99607 1-663); conditions: protein: recombinant; tags: N-terminal GST; dsDNA, one strand shown
# Sequence of ELF4 (Q99607 whole entry): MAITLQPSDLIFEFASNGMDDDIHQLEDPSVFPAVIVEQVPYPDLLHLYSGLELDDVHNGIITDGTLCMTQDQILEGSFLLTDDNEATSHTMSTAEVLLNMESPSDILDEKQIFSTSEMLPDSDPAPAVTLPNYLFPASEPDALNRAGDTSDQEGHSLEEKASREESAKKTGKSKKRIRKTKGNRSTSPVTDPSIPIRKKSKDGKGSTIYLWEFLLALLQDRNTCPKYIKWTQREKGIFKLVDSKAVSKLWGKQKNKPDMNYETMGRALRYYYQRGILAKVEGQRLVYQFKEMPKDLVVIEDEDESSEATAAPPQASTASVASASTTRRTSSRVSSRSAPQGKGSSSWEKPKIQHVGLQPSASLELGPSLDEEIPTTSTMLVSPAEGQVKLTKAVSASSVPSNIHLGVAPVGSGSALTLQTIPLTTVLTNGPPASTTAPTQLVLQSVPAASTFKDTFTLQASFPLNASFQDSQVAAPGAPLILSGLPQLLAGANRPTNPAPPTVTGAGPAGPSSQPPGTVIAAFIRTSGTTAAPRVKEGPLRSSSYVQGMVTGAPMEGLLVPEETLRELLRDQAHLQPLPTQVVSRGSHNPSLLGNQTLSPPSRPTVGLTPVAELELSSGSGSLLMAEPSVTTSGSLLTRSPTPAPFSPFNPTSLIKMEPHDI
# Outline: as §1
# ELK4 = target: T9, ELK4 (Homo sapiens, UniProt P28324-2 1-405); conditions: protein: recombinant; tags: N-terminal GST; dsDNA, one strand shown
# T9 sequence: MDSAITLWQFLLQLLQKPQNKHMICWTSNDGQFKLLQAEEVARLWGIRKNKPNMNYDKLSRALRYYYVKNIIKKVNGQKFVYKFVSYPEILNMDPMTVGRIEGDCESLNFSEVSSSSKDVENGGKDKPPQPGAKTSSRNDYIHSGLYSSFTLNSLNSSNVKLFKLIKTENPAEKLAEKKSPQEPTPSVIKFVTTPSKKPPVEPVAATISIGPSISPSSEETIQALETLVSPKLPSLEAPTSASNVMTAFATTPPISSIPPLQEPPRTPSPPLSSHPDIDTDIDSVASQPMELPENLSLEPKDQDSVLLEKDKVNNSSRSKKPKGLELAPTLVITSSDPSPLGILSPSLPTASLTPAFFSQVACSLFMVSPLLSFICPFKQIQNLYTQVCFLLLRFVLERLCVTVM
# Outline: as §1
# ETV2 = target: T10, ETV2 (Homo sapiens, UniProt O00321 1-342); conditions: protein: recombinant; tags: N-terminal GST; dsDNA, one strand shown
# T10 sequence: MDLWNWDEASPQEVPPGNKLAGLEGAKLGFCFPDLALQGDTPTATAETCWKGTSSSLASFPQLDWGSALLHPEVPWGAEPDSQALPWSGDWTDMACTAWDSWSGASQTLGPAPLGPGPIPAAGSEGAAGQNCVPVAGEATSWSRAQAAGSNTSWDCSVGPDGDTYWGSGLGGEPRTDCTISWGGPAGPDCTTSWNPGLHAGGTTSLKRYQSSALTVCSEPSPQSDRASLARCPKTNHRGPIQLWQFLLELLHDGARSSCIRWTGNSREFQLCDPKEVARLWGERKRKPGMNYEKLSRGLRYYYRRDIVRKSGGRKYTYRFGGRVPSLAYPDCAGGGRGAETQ
# Outline: as §1
# ELF3 = target: T11, ELF3 (Homo sapiens, UniProt P78545 1-371); conditions: protein: recombinant; tags: N-terminal GST; dsDNA, one strand shown
# T11 sequence: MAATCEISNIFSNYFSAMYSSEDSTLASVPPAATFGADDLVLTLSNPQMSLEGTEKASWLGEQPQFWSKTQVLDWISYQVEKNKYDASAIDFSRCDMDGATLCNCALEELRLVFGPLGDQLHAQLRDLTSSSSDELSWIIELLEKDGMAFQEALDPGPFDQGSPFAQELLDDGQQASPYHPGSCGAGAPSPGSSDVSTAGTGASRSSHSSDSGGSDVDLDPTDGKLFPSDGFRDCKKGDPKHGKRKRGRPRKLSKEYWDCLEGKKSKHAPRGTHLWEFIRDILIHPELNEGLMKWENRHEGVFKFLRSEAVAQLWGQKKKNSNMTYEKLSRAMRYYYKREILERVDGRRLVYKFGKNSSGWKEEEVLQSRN
# Outline: as §1
# CRX = CRX (Homo sapiens, UniProt O43186 1-299); conditions: protein: recombinant; tags: N-terminal GST; dsDNA, one strand shown
# Sequence of CRX (O43186 whole entry): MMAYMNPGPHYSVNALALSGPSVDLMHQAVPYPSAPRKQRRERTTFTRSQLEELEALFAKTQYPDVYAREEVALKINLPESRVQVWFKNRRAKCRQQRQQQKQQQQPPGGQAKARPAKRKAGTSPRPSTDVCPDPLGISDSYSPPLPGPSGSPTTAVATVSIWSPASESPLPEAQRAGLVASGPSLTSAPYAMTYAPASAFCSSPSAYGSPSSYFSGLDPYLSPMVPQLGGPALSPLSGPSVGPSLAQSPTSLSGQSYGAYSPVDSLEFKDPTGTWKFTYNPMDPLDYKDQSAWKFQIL
# Outline: as §1
# ETV1 = ETV1 (Homo sapiens, UniProt P50549 1-477); conditions: protein: recombinant; tags: N-terminal GST; dsDNA, one strand shown
# Sequence of ETV1 (P50549 whole entry): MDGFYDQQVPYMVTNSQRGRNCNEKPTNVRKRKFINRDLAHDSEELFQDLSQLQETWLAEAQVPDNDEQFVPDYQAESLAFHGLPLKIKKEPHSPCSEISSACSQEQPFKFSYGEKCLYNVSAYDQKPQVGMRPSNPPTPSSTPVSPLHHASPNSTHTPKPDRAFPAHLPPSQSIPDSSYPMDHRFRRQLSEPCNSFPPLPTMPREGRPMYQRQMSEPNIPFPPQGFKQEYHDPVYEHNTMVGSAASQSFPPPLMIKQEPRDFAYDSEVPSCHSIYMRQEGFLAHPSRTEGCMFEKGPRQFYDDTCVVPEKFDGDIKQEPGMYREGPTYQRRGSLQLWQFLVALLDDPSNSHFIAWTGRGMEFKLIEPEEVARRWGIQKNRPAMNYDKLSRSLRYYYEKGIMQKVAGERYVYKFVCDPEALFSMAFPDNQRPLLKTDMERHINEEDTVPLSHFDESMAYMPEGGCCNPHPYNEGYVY
# Outline: as §1
sequence,measurement,setting,value
TGACCC,binding signal,FLI1,"1.34 fold enrichment (6-mer frequency, TF over GST control)"
same,binding signal,ELK1,"1.29 fold enrichment (6-mer frequency, TF over GST control)"
same,binding signal,GABPA,"1.38 fold enrichment (6-mer frequency, TF over GST control)"
same,binding signal,ERG,"1.4 fold enrichment (6-mer frequency, TF over GST control)"
same,binding signal,ELF1,"1.43 fold enrichment (6-mer frequency, TF over GST control)"
same,binding signal,EHF,"1.51 fold enrichment (6-mer frequency, TF over GST control)"
same,binding signal,SPI1,"1.26 fold enrichment (6-mer frequency, TF over GST control)"
same,binding signal,SPIB,"1.3 fold enrichment (6-mer frequency, TF over GST control)"
same,binding signal,ELK3,"1.4 fold enrichment (6-mer frequency, TF over GST control)"
same,binding signal,FEV,"1.46 fold enrichment (6-mer frequency, TF over GST control)"
same,binding signal,ETV5,"1.41 fold enrichment (6-mer frequency, TF over GST control)"
same,binding signal,HSF1,"1.1 fold enrichment (6-mer frequency, TF over GST control)"
same,binding signal,SPIC,"1.24 fold enrichment (6-mer frequency, TF over GST control)"
same,binding signal,ELF4,"1.48 fold enrichment (6-mer frequency, TF over GST control)"
same,binding signal,ELK4,"1.39 fold enrichment (6-mer frequency, TF over GST control)"
same,binding signal,ETV2,"1.56 fold enrichment (6-mer frequency, TF over GST control)"
same,binding signal,ELF3,"1.37 fold enrichment (6-mer frequency, TF over GST control)"
same,binding signal,CRX,"1.13 fold enrichment (6-mer frequency, TF over GST control)"
same,binding signal,ETV1,"1.25 fold enrichment (6-mer frequency, TF over GST control)"
